What all share (assay): NCI-60 one-dose screen, 48 h (100 = growth as untreated, 0 = no growth, -100 = all killed)
Conditions in all cases: 10 µM unless noted

Assay [1] concerns NCI-H23 lung.
Assay [2] concerns NCI-H226 lung.
Assay [3] relates to NCI-H322M lung.
Assay [4] has as its system HOP-62 NSCLC.
Assay [5] has as its system NCI-H460 lung.
Assay [6] concerns HOP-92 NSCLC.
In assay [7] the test system is NCI-H522 lung.
Assay [8] relates to A549/ATCC NSCLC.
Assay [9] relates to 786-0 renal.
The subject of assay [10] is COLO 205 colon.
Assay [11] deals with DU-145 prostate.
Assay [12] relates to K-562 leukemia.
The subject of assay [13] is MALME-3M melanoma.
Assay [14] has as its system MDA-MB-231 breast.
The test system of assay [15] is RXF 393 renal.
Assay [16] deals with SF-268 CNS.
Assay [17] deals with SF-295 CNS.
In assay [18] the test system is SF-539 CNS.
The test system of assay [19] is UACC-257 melanoma.
Assay [20] concerns M14 melanoma.

About 83,000 compounds went through this panel and 20% of them were active in at least one assay; those are over-represented in the sample as a whole.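 Compound tested at a single concentration for 48 hours in 96-well plates; a percent growth value below 10 was scored as active.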 Values without a mark were called inactive. The source made the active and inactive calls.

In the case of `CSc1ccc(C(=O)C[n+]2cccc(C)c2)cc1`, the growth in assay [1] is 102%; in assay [2] it was 94.3%; in [3], 102%; in assay [4], 107%; in assay [5], 109%; in assay [6], 105%. The growth in assay [7] is 110%; in [8], 105%; in assay [9] it was 100%; in assay [10], 109%; in assay [11] it was 109%; in assay [12] it was 102%. Also, the growth is 96.6% in assay [13]; 107% in [14]; 107% in assay [15]; 99.4% in assay [16]; 98.4% in [17]; 99.7% in assay [18]. Moreover, the growth is 98.2% in assay [19] and 103% in [20].

In the case of `O=C(COc1ccc(Cl)cc1Cl)N1N=C(c2ccc(Cl)cc2Cl)CC1(O)c1cc(F)c(Cl)cc1Cl` (stereo not given), the growth in assay [1] was 98.7%; in [2] it was 149%; in assay [3], 110%; in [4], 105%; in [5], 107%; in [6], 84.5%. Also, the growth in [7] was 95%; in assay [8], 107%; in assay [9] it was 101%; in assay [10] it was 95.4%; in assay [11], 123%; in [12], 64.4%. For the same compound, the growth in assay [13] is 129%; in [14] it was 136%; in assay [15], 134%; in assay [16], 103%; in assay [17] it was 117%; in assay [18], 112%. Moreover, the growth in [19] was 99%; in [20] it was 94.1%.

Consider `O=C(NCCNc1nccc(-c2c(-c3cccc(O)c3)nc3sccn23)n1)c1ccccc1`, for which the growth is 82.6% in assay [1]; 54.5% in [2]; 101% in assay [3]; 119% in assay [4]; 42.4% in assay [5]; 58.6% in assay [6]. Further, the growth in assay [7] was 72.7%; in [8], 56.3%; in assay [9] it was 66.5%; in [10] it was 48.5%; in assay [11], 90.4%; in assay [12], 62.7%. Moreover, the growth in [13] is 9.31% (active); in assay [14] it was 80%; in assay [15], 62.6%; in assay [16], 80.7%; in [17], 67.4%; in assay [18] it was 73.2%. The growth is 11.3% in [19] and 15.3% in assay [20].

Regarding `CCCCN(CCCC)c1ccc(C(=N)c2ccc(N(C)C)cc2)cc1`, the growth was -46.1% (active) in [1]; -46.4% (active) in assay [2]; -32% (active) in [3]; -84% (active) in assay [4]; -88.5% (active) in assay [5]; -32.7% (active) in assay [6]. Also, the growth was -66.1% (active) in [7]; 3.26% (active) in [8]; -84.4% (active) in assay [9]; -93.8% (active) in [10]; -21% (active) in assay [11]; -30.9% (active) in assay [12]. Besides, the growth in assay [13] is -81.6% (active); in [14], -76.7% (active); in [15] it was -75% (active); in assay [16] it was -21.8% (active); in assay [17], -72.1% (active); in [18], -89.1% (active). In addition, the growth is -62.8% (active) in [19] and -93.3% (active) in assay [20].

As for `O=C(Nc1ccc(-n2ccc3c(NC(=O)c4ccccc4)ncnc32)cc1)Nc1ccc(Cl)c(Cl)c1`, the growth in assay [1] was 18.7%; in assay [2], 16.7%; in assay [3], 21%; in assay [4], 8.39% (active); in assay [5] it was -29.6% (active); in assay [6] it was -9.63% (active). Moreover, the growth was -12.2% (active) in [7]; -44.5% (active) in assay [8]; 26.1% in [9]; 17.7% in assay [10]; -12.3% (active) in assay [11]; -39.8% (active) in [12]. For the same compound, the growth in [13] was 7.71% (active); in [14] it was 26.7%; in assay [15] it was -18.2% (active); in assay [16] it was -20.7% (active); in assay [17], -8.32% (active); in assay [18] it was -22.6% (active). In addition, the growth is 8.87% (active) in assay [19] and 12% in [20].

As to `Oc1ccc(O)c(-[n+]2ccccc2)c1`, the growth in assay [1] is 99.4%; in assay [2], 93%; in [3], 109%; in assay [4] it was 94.2%; in [5], 105%; in [6], 92.6%. Also, the growth in [7] was 82.7%; in [8], 83.8%; in assay [9], 95.3%; in [10], 112%; in [11] it was 108%; in [12], 107%. The growth is 112% in [13]; 110% in assay [14]; 106% in [15]; 102% in [16]; 110% in [17]; 108% in assay [18]. Moreover, the growth in assay [19] was 95.1%; in assay [20] it was 103%.

Take `COc1ccc(Cl)cc1NC(=O)c1cc2c([nH]1)-c1nc(NC(=O)C(C)(C)C)sc1CC2`: the growth in assay [1] is 57.8%; in [2] it was 57.7%; in assay [3], 75.5%; in assay [4], 61.7%; in assay [5], 18.3%; in assay [6] it was 51.4%. Further, the growth in [7] was 38%; in assay [8] it was 60.6%; in assay [9] it was 93.2%; in assay [10], 78.1%; in assay [11], 59.9%; in assay [12], 10.6%. The growth is 74.1% in assay [13]; 33.1% in assay [14]; 99% in [15]; 45.3% in assay [16]; 84.2% in assay [17]; -14.6% (active) in assay [18]. For the same compound, the figures for the growth in [19] and in assay [20] were 94.4% and 71.7%, respectively.

`CCc1cccc(C)c1NC(=O)c1sc2nc3c(cc2c1N)CCCCC3`: the growth in [1] is 45.3%; in assay [2] it was 50.7%; in assay [3], 41.4%; in [4], 36.9%; in assay [5], 13.3%; in assay [6], 72.2%. For the same compound, the growth is -9.98% (active) in assay [7]; 32.9% in assay [8]; 44.8% in assay [9]; 7.73% (active) in [10]; 13.2% in assay [11]; 9.14% (active) in [12]. Besides, the growth in assay [13] is 47%; in assay [14], 35.6%; in assay [15] it was 11.6%; in assay [16] it was 56.5%; in [17] it was 27%; in assay [18], 11.1%. In addition, the growth in [19] was 71.7%; in assay [20], 3.86% (active).

For the compound `COc1ccc(-c2c(C#N)cnc(N)c2-c2nc3cc(C)c(C)cc3[nH]2)cc1`, the growth in assay [1] was 44.9%; in assay [2], 99.3%; in [3] it was 38.2%; in assay [4] it was 57%; in assay [5], 36%; in assay [6], 68%. The growth was 45.6% in assay [7]; 27.2% in assay [8]; 25.8% in [9]; 68.7% in assay [10]; 37.4% in assay [11]; 51.6% in assay [12]. Also, the growth is 45.9% in assay [13]; 53.4% in assay [14]; 56.6% in [15]; 57.1% in [16]; 27.3% in [17]; 92% in assay [18]. Besides, the growth is 70% in assay [19] and 51.2% in [20].

`Nc1ncnc2c1c(-c1ccc(Oc3ccccc3)cc1)nn2C[C@@H]1SSC[C@H]1O`: the growth in [1] was 40.6%; in assay [2] it was -3.02% (active); in assay [3], 36.9%; in assay [4], 37.6%; in assay [5], 3.61% (active); in assay [6], -6.86% (active). For the same compound, the growth was 10.1% in assay [7]; 21.4% in assay [8]; 42.7% in assay [9]; 52% in assay [10]; 33.4% in assay [11]; 7.7% (active) in assay [12]. Also, the growth is 7.28% (active) in assay [13]; 42.6% in assay [14]; -9.3% (active) in assay [15]; 29.3% in assay [16]; 24.2% in [17]; 15.3% in [18]. For the same compound, the growth in assay [19] is 36.8%; in assay [20] it was -13.8% (active).

As to `O=C(Nc1ccc(-n2cc(-c3ccncc3)c(-c3ccc(O)c(Cl)c3)n2)cc1)c1cc(Cl)cc(Cl)c1`, the growth in assay [1] is 59.2%; in assay [2] it was 89.1%; in assay [3] it was 50.1%; in [4] it was 45.5%; in [5] it was 22.3%; in assay [6], 42%. Further, the growth was 22% in [7]; 35.9% in assay [8]; -42.1% (active) in [9]; 91.1% in [10]; 38.9% in [11]; 11.5% in assay [12]. Besides, the growth in assay [13] was 34%; in [14] it was -54.1% (active); in assay [15], -80.2% (active); in assay [16], 49.4%; in [17], -11.1% (active); in assay [18], 12.8%. The growth in assay [19] is 66.9%; in [20], -40.4% (active).

In the case of `CCNc1cc(S(=O)(=O)O)ccc1C`, the growth was 103% in assay [1]; 103% in assay [2]; 112% in assay [3]; 90.8% in assay [4]; 112% in assay [5]; 104% in [6]. In addition, the growth in [7] is 93.3%; in assay [8] it was 81.3%; in assay [9], 99.8%; in assay [10], 92.8%; in [11], 108%; in assay [12], 102%. Moreover, the growth in assay [13] is 106%; in [14] it was 102%; in assay [15] it was 110%; in assay [16], 113%; in assay [17] it was 101%; in assay [18], 102%. Moreover, the growth in assay [19] was 83.2%; in assay [20], 106%.

In the case of `CC(C)NCC(O)COc1ccc(CC(N)=O)cc1` (stereo not given), the growth is 105% in [1]; 102% in assay [2]; 100% in assay [3]; 102% in assay [4]; 109% in assay [5]; 85.6% in assay [6]. In addition, the growth in [7] is 94.9%; in [8] it was 106%; in assay [9] it was 97.2%; in [10], 114%; in assay [11], 109%; in assay [12] it was 96.6%. In addition, the growth in assay [13] was 98.4%; in assay [14] it was 103%; in assay [15], 111%; in assay [16] it was 112%; in [17], 95.8%; in assay [18], 109%. The growth was 104% in assay [19] and 98.3% in [20].

Values taken from PubChem BioAssay (NCI).
